Source: PubChem BioAssay (NCATS)
Inconclusive results are not listed. Calls of active or inactive are those of the source. Calls come from the whole dose curve; as a rule, active = well fitted inhibition curve with a large enough effect; inconclusive = small, poorly fitted or top-dose-only effect; inactive = no such curve, though single readings can be large or run the other way.

assay: qHTS Screen of the MIPE 4.0 Collection Against Ewings Sarcoma (TC71) (AID 1259253); conditions: TC71 Ewing sarcoma viability, CellTiter-Glo, 48 h; series mostly up to 45.8 µM; viability (% of DMSO): at the top concentration; note: nearly all actives have a fitted effect of over 40% in size;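 for viability (% of DMSO): 100% = DMSO-treated cells and 0% = medium-only wells without cells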
How it was run: (§1)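 Here, cells in 5% FBS RPMI were exposed for two days (48 h) to compound dilutions added four hours after plating. ATP-based CellTiter-Glo luminescence measured viability, normalized to vehicle and no-cell blanks.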
Potency is the fitted concentration of half-maximal effect.

**Q.** For CC(C)c1onc(-c2c(Cl)cccc2Cl)c1COc1ccc(C=Cc2cccc(C(=O)O)c2)c(Cl)c1, which Potency is on record?
**A.** Its Potency is 18.7 µM (active).

**Q.** For O=C1NC(=O)C(=Cc2ccc(-c3ccc(F)cc3O)o2)S1, which Potency is on record?
**A.** The Potency was 23.5 µM (active).

**Q.** Which Potency does the source give for C#C[C@]1(O)CC[C@H]2[C@H]3CCc4cc(OC)ccc4[C@H]3CC[C@@]21C here?
**A.** The Potency was 29.6 µM (active).

**Q.** Which “viability (% of DMSO)” value does the source give for CNC(=O)c1cc(COc2nnc(Nc3ccc(Cl)cc3)c3ccoc23)ccn1 here?
**A.** The value was 123% (inactive).

**Q.** With CC(C)C[C@@H](C(=O)N[C@H](C(=O)OC1CCCC1)c1ccccc1)[C@H](O)C(=O)NO as the compound, how does the Potency read?
**A.** Its Potency is 18.7 µM (active).

**Q.** For COC1CCC(C(=O)c2ccc3nc4c(cc3c2)CCCO4)CC1 (stereo not given), which Potency is on record?
**A.** Its Potency is 16.6 µM (active).

**Q.** With CC(C)(O)CC(=O)NCCn1ccc2ncnc(Nc3ccc(Oc4cccc(C(F)(F)F)c4)c(Cl)c3)c21 as the compound, how does the Potency read?
**A.** The Potency was 26.4 µM (active).

**Q.** With CC[C@H](NC(=O)[C@H](C)NC)C(=O)N1C[C@@H](O)C[C@H]1Cc1c(-c2[nH]c3cc(F)ccc3c2C[C@H]2C[C@H](O)CN2C(=O)[C@H](CC)NC(=O)[C@H](C)NC)[nH]c2cc(F)ccc12 as the compound, how does the “viability (% of DMSO)” value read?
**A.** The value was 119% (inactive).

**Q.** With Cc1c(-c2cccc3c(CCCOc4cccc5ccccc45)c(C(=O)O)n(Cc4cccnc4)c23)c(COc2ccc(N3CCN([S+](=O)([O-])N(C)C)CC3)cc2)nn1C as the compound, how does the Potency read?
**A.** Its Potency is 20.9 µM (active).

**Q.** For COc1c(C)c2c(c(O)c1CC=C(C)CCC(=O)O)C(=O)OC2, which Potency is on record?
**A.** The Potency was 2.35 µM (active).

**Q.** With N[C@@H](CC(=O)N1CCn2c(nnc2C(F)(F)F)C1)Cc1cc(F)c(F)cc1F as the compound, how does the Potency read?
**A.** Its Potency is 16.6 µM (active).

**Q.** With CN(C(Cc1ccc(OS(=O)(=O)c2cccc3cnccc23)cc1)C(=O)N1CCN(c2ccccc2)CC1)S(=O)(=O)c1cccc2cnccc12 (stereo not given) as the compound, how does the Potency read?
**A.** The Potency was 18.7 µM (active).

**Q.** Which Potency does the source give for CCC(=C(CC)c1ccc(O)cc1)c1ccc(O)cc1 here?
**A.** The Potency was 26.4 µM (active).

**Q.** For Cc1ccc2c(=O)c3cccc(CC(=O)O)c3oc2c1C, which Potency is on record?
**A.** Its Potency is 18.7 µM (active).

**Q.** With CCN(CC)CCCCNc1nc2cc(Cl)c(Cl)cc2nc1-c1ccc(-c2cccs2)s1 as the compound, how does the Potency read?
**A.** Its Potency is 23.5 µM (active).

**Q.** Which Potency does the source give for CC[C@]1(O)C[C@H]2CN(CCC3=c4ccccc4=N[C]3[C@@](C(=O)OC)(c3cc4c(cc3OC)N(C)[C@H]3[C@@](O)(C(N)=O)[C@H](O)[C@]5(CC)C=CCN6CC[C@]43[C@@H]65)C2)C1 here?
**A.** The Potency was 0.0264 µM (active).

**Q.** With CN[C@@H](C)[C@H]1[C@H](O)C[C@@]2(C)[C@@H]3CC[C@H]4C(C)(C)[C@@H](NC)CC[C@@]45C[C@@]35CC[C@]12C as the compound, how does the “viability (% of DMSO)” value read?
**A.** The value was 104% (inactive).

**Q.** With O=S(=O)(NCCNCC=Cc1ccc(Br)cc1)c1cccc2cnccc12 as the compound, how does the Potency read?
**A.** The Potency was 2.64 µM (active).

**Q.** With COc1nccc(-c2c(-c3ccc(F)cc3)ncn2C2CCNCC2)n1 as the compound, how does the Potency read?
**A.** Its Potency is 5.9 µM (active).

**Q.** Which Potency does the source give for C[C@@H](O[C@H]1OCCN(Cc2n[nH]c(=O)[nH]2)[C@@H]1c1ccc(F)cc1)c1cc(C(F)(F)F)cc(C(F)(F)F)c1 here?
**A.** The Potency was 20.9 µM (active).

**Q.** Which “viability (% of DMSO)” value does the source give for CN(CC=CC#CC(C)(C)C)Cc1cccc2ccccc12 here?
**A.** The value was 103% (inactive).

**Q.** With O=C1NC(=O)C(c2cnc3ccccn23)=C1c1cn2c3c(cccc13)CN(C(=O)N1CCOCC1)CC2 as the compound, how does the Potency read?
**A.** Its Potency is 23.5 µM (active).

**Q.** For COc1ccc2cc1Oc1ccc(cc1)C[C@H]1c3cc(c(OC)cc3CCN1C)Oc1c(OC)c(OC)cc3c1[C@H](C2)N(C)CC3, which Potency is on record?
**A.** The Potency was 20.9 µM (active).

**Q.** Which Potency does the source give for CCC(C)SSc1ncc[nH]1 (stereo not given) here?
**A.** The Potency was 26.4 µM (active).

**Q.** For Cc1ccccc1C(=O)c1ccc(Nc2ccc(Br)cc2N)cc1Cl, which Potency is on record?
**A.** The Potency was 16.6 µM (active).

assay: qHTS Screen of the MIPE 4.0 Collection Against Ewings Sarcoma (EW8) (AID 1259255); conditions: EW8 Ewing sarcoma viability, CellTiter-Glo, 48 h; series mostly up to 45.8 µM; viability: at the top concentration; note: nearly all actives have a fitted effect of over 35% in size;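 for viability: 100% = DMSO-treated cells and 0% = medium-only wells without cells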
How it was run: as §1

**Q.** Which “viability” value does the source give for CC(C)c1onc(-c2c(Cl)cccc2Cl)c1COc1ccc(C=Cc2cccc(C(=O)O)c2)c(Cl)c1 here?
**A.** The value was 93.2% (inactive).

**Q.** Which Potency does the source give for O=C1NC(=O)C(=Cc2ccc(-c3ccc(F)cc3O)o2)S1 here?
**A.** Its Potency is 18.7 µM (active).

**Q.** With COc1cc2nccc(Oc3ccc(NC(=O)Nc4ccc(F)cc4F)c(F)c3)c2cc1OC as the compound, how does the Potency read?
**A.** Its Potency is 16.6 µM (active).

**Q.** Which “viability” value does the source give for CNC(=O)c1cc(COc2nnc(Nc3ccc(Cl)cc3)c3ccoc23)ccn1 here?
**A.** Its value is 114% (inactive).

**Q.** Which Potency does the source give for CC(C)(C)c1nc(-c2cccc(NS(=O)(=O)c3c(F)cccc3F)c2F)c(-c2ccnc(N)n2)s1 here?
**A.** Its Potency is 18.7 µM (active).

**Q.** Which Potency does the source give for CC(C)C[C@@H](C(=O)N[C@H](C(=O)OC1CCCC1)c1ccccc1)[C@H](O)C(=O)NO here?
**A.** Its Potency is 18.7 µM (active).

**Q.** For Fc1ccc(C(c2ccc(F)cc2)N2CCN(CC=Cc3ccccc3)CC2)cc1, which Potency is on record?
**A.** Its Potency is 16.6 µM (active).

**Q.** Which Potency does the source give for COc1c(C)c2c(c(O)c1CC=C(C)CCC(=O)O)C(=O)OC2 here?
**A.** Its Potency is 1.48 µM (active).

**Q.** Which Potency does the source give for N[C@@H](CC(=O)N1CCn2c(nnc2C(F)(F)F)C1)Cc1cc(F)c(F)cc1F here?
**A.** The Potency was 18.7 µM (active).

**Q.** For COc1cc(C=CC(=O)O)ccc1O, which “viability” value is on record?
**A.** Its value is 116% (inactive).

**Q.** For CCC(=C(CC)c1ccc(O)cc1)c1ccc(O)cc1, which Potency is on record?
**A.** The Potency was 26.4 µM (active).

**Q.** With CCN(CC)CCCCNc1nc2cc(Cl)c(Cl)cc2nc1-c1ccc(-c2cccs2)s1 as the compound, how does the Potency read?
**A.** Its Potency is 23.5 µM (active).

**Q.** For CN[C@@H](C)[C@H]1[C@H](O)C[C@@]2(C)[C@@H]3CC[C@H]4C(C)(C)[C@@H](NC)CC[C@@]45C[C@@]35CC[C@]12C, which “viability” value is on record?
**A.** The value was 93.7% (inactive).

**Q.** Which Potency does the source give for CN1CCN(c2cccc(Nc3nc4c(-c5ccc(S(C)(=O)=O)cc5)cccn4n3)c2)CC1 here?
**A.** Its Potency is 5.9 µM (active).

**Q.** For COc1nccc(-c2c(-c3ccc(F)cc3)ncn2C2CCNCC2)n1, which Potency is on record?
**A.** Its Potency is 9.35 µM (active).

**Q.** Which Potency does the source give for C[C@@H](O[C@H]1OCCN(Cc2n[nH]c(=O)[nH]2)[C@@H]1c1ccc(F)cc1)c1cc(C(F)(F)F)cc(C(F)(F)F)c1 here?
**A.** The Potency was 26.4 µM (active).

**Q.** With CN(CC=CC#CC(C)(C)C)Cc1cccc2ccccc12 as the compound, how does the “viability” value read?
**A.** Its value is 90.5% (inactive).

**Q.** Which “viability” value does the source give for OCCn1cc(-c2ccc3c(c2)CCC3=NO)c(-c2ccncc2)n1 here?
**A.** The value was 94.4% (inactive).

**Q.** For CCC(C)SSc1ncc[nH]1 (stereo not given), which Potency is on record?
**A.** Its Potency is 11.8 µM (active).

**Q.** With Cc1ccccc1C(=O)c1ccc(Nc2ccc(Br)cc2N)cc1Cl as the compound, how does the Potency read?
**A.** The Potency was 23.5 µM (active).
